Consider 14 molecules from PubChem BioAssay (NCATS).

“And” between values parts separate entries of the source, which are not always exact repeats. Equal entries are not always repeated. Results filed as inconclusive are left out. The source made the active and inactive calls. Unless noted, how the calls were made is not given here.

The nature of test [1]: qHTS Assay for Identifying Gametocytocidal Compounds (AID 743244; active means well fitted curve in the direction sought with a large enough effect; an effect the other way counts as inactive or inconclusive; further: potency means the concentration at half of the fitted maximal effect;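 on max response: on the % scale 0 is the no-effect control and ±100 the full control effect; actives lower the fluorescent signal which means gametocytes are killed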). The conditions noted are these: P. falciparum 3D7 stage III-V gametocytes, alamarBlue, 72 h; max response: stronger effect = lower value. An outline of the steps: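 P. falciparum 3D7 stage III–V gametocytes (20,000 cells/well) were exposed to compounds for 72 h at 37 °C, 5% CO2. AlamarBlue was then added for 24 h; decreased resorufin fluorescence (Ex 525/Em 598 nm) indicated loss of viability.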
(In general: Quantitative high-throughput screening tests each substance at several concentrations.)

Test [2] in a line: qHTS profiling of the MIPE4 collection as inhibitors of Plasmodium falciparum (3D7) proliferation (AID 743344).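 Further: scaled between DMSO vehicle wells and 0.29 µM artemisinin as full inhibition.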 The conditions noted are these: P. falciparum 3D7 in erythrocytes, SYBR Green DNA fluorescence, 72 h; at 28.5 µM (top of the series). Summed up: (§1)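 Erythrocytes infected with P. falciparum (0.3% parasitemia, 2.5% hematocrit) incubated with compounds 72 h at 37 C, 5% CO2. Lysis with saponin/Triton buffer containing SYBR Green I, overnight at room temperature in the dark; DNA fluorescence (485/535 nm) normalised to 0.29 uM artemisinin and DMSO.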

The nature of test [3]: qHTS profiling of the MIPE4 collection as inhibitors of Plasmodium falciparum (DD2) proliferation (AID 743345). Conditions: P. falciparum Dd2 in erythrocytes, SYBR Green DNA, 72 h; at 28.5 µM (top of the series) unless noted. Summed up: as §1
Test [4] is described as follows: qHTS profiling of the MIPE4 collection as inhibitors of Plasmodium falciparum (HB3) proliferation (AID 743347).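 Further: plate controls were DMSO vehicle wells for no effect and artemisinin wells for full effect.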 The conditions noted are these: P. falciparum HB3 in erythrocytes, SYBR Green DNA, 72 h; at 28.5 µM (top of the series). An outline of the steps: as §1
Test [5] is described as follows: High-throughput drug toxicity screening in the BPDCN cell line Gen2.2 (AID 1224824).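 Further: cells exposed to compounds for 48 h before reading.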 The conditions noted are these: Gen2.2 BPDCN cells; at 45.8 µM (top of the series). Summed up: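 Seed 500 exponentially growing Gen2.2 cells/well; add compounds by pin tool; incubate 48 h, 37 °C, 5% CO2; add CellTiter-Glo, 15 min RT; read luminescence. % activity vs DMSO (100%) and bortezomib (0%).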

The nature of test [6]: qHTS profiling of the MIPE4 collection as inhibitors of Plasmodium falciparum (DD2) proliferation (Rep 2) (AID 743346). Conditions: P. falciparum Dd2 in erythrocytes, SYBR Green DNA, 72 h; at 28.5 µM (top of the series). An outline of the steps:
as §1

Test [7] can be described thus: Immunotoxin (SS1P) sensitization/mitigation study. Vehicle arm (DMEM) (AID 1159513). Further: potency means the concentration at half of the fitted maximal effect.
The nature of test [8]: qHTS profiling for inhibitors of Plasmodium falciparum (3D7) proliferation (AID 743322).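 Further: infected erythrocytes exposed to compound for 72 h before lysis; 100% = DMSO vehicle wells and 0% = 0.29 µM artemisinin.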 The conditions noted are these: P. falciparum 3D7 proliferation; at 28.7 µM (top of the series) unless noted. Summed up:
as §1

A short description of test [9]: qHTS profiling for inhibitors of Plasmodium falciparum (DD2) proliferation (AID 743323). The conditions noted are these: lower = more inhibition; at 28.7 µM (top of the series) unless noted. Summed up: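 Parasite DNA quantified by SYBR Green fluorescence (ex 485, em 535 nm) after saponin/Triton lysis and overnight dark incubation. Cultures: 0.3% parasitemia, 2.5% hematocrit, 72 h, 37 C; data scaled between DMSO and 0.29 uM artemisinin.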

A short description of test [10]: qHTS profiling for inhibitors of Plasmodium falciparum (HB3) proliferation (AID 743324; active means well fitted curve in the direction sought with a large enough effect; an effect the other way counts as inactive or inconclusive;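 further: 100% = DMSO vehicle wells and 0% = artemisinin-treated control wells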). Conditions: Plasmodium falciparum HB3 blood-stage proliferation; at 28.7 µM (top of the series) unless noted. An outline of the steps:
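P. falciparum HB3 grown in erythrocytes (0.3% parasitemia, 2.5% hematocrit final) with compound for 72 h at 37 C, 5% CO2. Parasite DNA detected by SYBR Green after saponin/triton lysis overnight; normalized to 0.29 uM artemisinin and DMSO.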

In the case of `CC[C@@]1(O)C(=O)OCc2c1cc1n(c2=O)Cc2cc3ccccc3nc2-1`, the max response in test [1] is -1.6% (inactive). Besides, the parasite growth, % of DMSO control in test [2] turned out to be 15.1%. The molecule further gave a parasite growth remaining, % of DMSO control (lower = more inhibition) in [3] of 12.9%. For the same molecule, in test [4], the growth, % of control is 5.89%. Moreover, the cell viability, % of control (lower = more cytotoxic) in test [5] turned out to be 4.89%.
For the molecule `CC=C(C)C(=O)N[C@@H](c1ccccc1)[C@@H](O)C(=O)O[C@H]1C[C@@]2(O)[C@@H](OC(=O)c3ccccc3)[C@@H]3[C@]4(OC(C)=O)CO[C@@H]4C[C@H](O)[C@@]3(C)C(=O)[C@H](OC(C)=O)C(=C1C)C2(C)C`, the parasite growth, % of DMSO control in test [2] was 4.24%. This molecule also displayed a parasite growth remaining, % of DMSO control (lower = more inhibition) in [3] of 14%. Further, the parasite growth, % of control (lower = inhibition) in [6] is 15.6%. The growth, % of control in test [4] worked out at 6.33%. Moreover, in test [5], the cell viability, % of control (lower = more cytotoxic) came to 47%.
The matching figures for `c1cc2c(cc1[C@H]1OC[C@H]3[C@H]1CO[C@H]3c1ccc3c(c1)OCO3)OCO2`: 104%, 91.9%, 126%, 107% and 197%.
The matching figures for `C[C@@H]1CC[C@H]2[C@@H](C)C(=O)O[C@@H]3O[C@@]4(C)CC[C@H]1[C@]32OO4`: 22.6%, 7.95%, 7.78%, 7.52% and 95.1%.
`COc1ccc(N(C(=O)Oc2c(C)cccc2C)c2ccnc(Nc3ccc(N4CCN(C)CC4)cc3)n2)c(OC)c1` displayed a parasite growth, % of DMSO control in test [2] of 5.18%. The same molecule showed a parasite growth remaining, % of DMSO control (lower = more inhibition) in [3] of 6.94%. In addition, in [6], the parasite growth, % of control (lower = inhibition) stood at 20.9%. Further, the growth, % of control in test [4] stood at 9.74%. Also, in [5], the cell viability, % of control (lower = more cytotoxic) is 137%.
`CC#C[C@]1(O)CC[C@H]2[C@@H]3CCC4=CC(=O)CCC4=C3[C@H](c3ccc(N(C)C)cc3)C[C@@]21C`: the Potency in test [7] was 23.5 µM (active).
With `Oc1ccc2c3c1O[C@H]1c4[nH]c5c(c4C[C@@]4(O)[C@@H](C2)N(CC2CC2)CC[C@]314)C[C@@]1(O)[C@H]2Cc3ccc(O)c4c3[C@@]1(CCN2CC1CC1)[C@H]5O4`, the parasite growth, % of DMSO control in [2] was found to be 10.3%. This molecule also gave a parasite growth remaining, % of DMSO control (lower = more inhibition) in [3] of 25.9%. Also, the parasite growth, % of control (lower = inhibition) in test [6] was 13%. In test [4], this molecule had a growth, % of control of 4.03%. Further, the cell viability, % of control (lower = more cytotoxic) in test [5] was 143%.
For `NC1CC1c1ccccc1` (stereo unspecified), the max response in test [1] was 14.3% (inactive). This molecule had a parasite growth, % of DMSO control in test [2] of 95.6%. Besides, the parasite growth remaining, % of DMSO control (lower = more inhibition) in test [3] turned out to be 17.6%. For the same molecule, in test [4], the growth, % of control was 109%. Besides, the cell viability, % of control (lower = more cytotoxic) in [5] was 70.9%.
Molecule `O=c1cccc2n1CC1CNC[C@H]2C1` yielded a parasite growth, % of DMSO control in test [2] of 71.3%. Further, in test [3], the parasite growth remaining, % of DMSO control (lower = more inhibition) was found to be 90.9%. In addition, in test [6], the parasite growth, % of control (lower = inhibition) turned out to be 53.7%. In [4], this molecule came in with a growth, % of control of 52.1%. For the same molecule, the cell viability, % of control (lower = more cytotoxic) in test [5] came to 51.5%.
Turning to `CN(C)[C@@H]1C(=O)C(C(N)=O)=C(O)[C@@]2(O)C(=O)C3=C(O)c4c(O)cccc4[C@@](C)(O)[C@H]3[C@H](O)[C@@H]12`, the max response in test [1] was -4.72% (inactive) and -5.37% (inactive). Besides, in [2], the parasite growth, % of DMSO control worked out at 29.4%. Also, the parasite growth remaining, % of DMSO control (lower = more inhibition) in test [3] was 45.1%. The molecule also came in with a growth, % of control in test [4] of 19.3%. Also, in test [5], the cell viability, % of control (lower = more cytotoxic) amounted to 109%.
Consider `Cc1c(C(=O)Nc2cccc(C(F)(F)F)c2)cc(-c2ccccc2)n1CCCN1CCOCC1`, for which the max response in test [1] is 12.4% (inactive). Besides, in test [8], the remaining parasite growth % (stronger effect = lower value) turned out to be 8.32%. This molecule also came in with an activity, percent of control in [9] of 17.4%. Also, the remaining proliferation (% of control), lower = more inhibition in test [10] is 9.01%. Moreover, the parasite growth, % of DMSO control in test [2] was found to be 19.9%. Also, the parasite growth remaining, % of DMSO control (lower = more inhibition) in test [3] came to 69.6%. Moreover, the parasite growth, % of control (lower = inhibition) in test [6] came out at 16.5%. The growth, % of control in test [4] was 10.9%. In addition, in [7], the Potency was 23.5 µM (active). Besides, the cell viability, % of control (lower = more cytotoxic) in test [5] was 52.7%.
`O=C(O)c1ccc(O)c2ncc(N3CCOCC3)cc12`: the Potency in test [1] is 9.35 µM (active). Moreover, the activity, percent of control in [9] is 35.5%. For the same molecule, the remaining proliferation (% of control), lower = more inhibition in test [10] is 35.5%. In addition, the parasite growth remaining, % of DMSO control (lower = more inhibition) in [3] is 37%. In addition, the Potency result in test [7] was “inactive”.
For `C1=C2CCCN[C@H]2[C@@H]2C[C@H]1[C@@H]1CCCCN1C2`, the parasite growth, % of DMSO control in test [2] turned out to be 71.7%. In [3], this molecule gave a parasite growth remaining, % of DMSO control (lower = more inhibition) of 84.7%. Further, the parasite growth, % of control (lower = inhibition) in test [6] was found to be 69.3%. In addition, in test [4], the growth, % of control stood at 94.5%. Moreover, in test [5], the cell viability, % of control (lower = more cytotoxic) is 131%.
For the molecule `CCN1CCN(C(=O)Cc2ccc(Nc3ncc(F)c(Nc4ccc(C(=O)Nc5ccccc5Cl)cc4)n3)cc2)CC1`, in test [2], the parasite growth, % of DMSO control came to 6.35%. The same molecule returned a parasite growth remaining, % of DMSO control (lower = more inhibition) in test [3] of 7.02%. Also, the parasite growth, % of control (lower = inhibition) in test [6] came to 14.2%. Further, the growth, % of control in test [4] amounted to 7.73%. For the same molecule, the cell viability, % of control (lower = more cytotoxic) in test [5] was 2.73%.
